# In PubChem BioAssay (Tox21):
# Inconclusive results are not listed. Where a call stands in place of a potency, no number is given. The source made the active and inactive calls. Unless noted, the call rests on the fitted dose curve; in most records, active means well fitted curve in the direction sought with a large enough effect in the repeat runs; inconclusive means weak or mixed curves; inactive means flat fitted curve, though single readings scatter.
# Columns and labels:
# [1] = qHTS assay to test for compound auto fluorescence at 535 nm (green) in HEK293 cells (AID 720680)
# [2] = qHTS assay to test for compound auto fluorescence at 460 nm (blue) in HEK293 cell free culture (AID 720681)
# Outline: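 Test compounds were pinned into cell-free culture medium (DMEM with 10% FBS) and fluorescence was read directly at Ex/Em 405/460 nm. Signals were expressed as fluorescence equivalents of triamterene, with DMSO vehicle as control.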
# [3] = qHTS assay to test for compound auto fluorescence at 535 nm (green) in HEK293 cell free culture (AID 720682)
# Outline: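 Fluorescein serves as the green reference fluorophore; each compound's intrinsic emission at 535 nm (excitation 485 nm) is reported as an equivalent amount of that dye, measured in serum-containing DMEM without cells.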
# [4] = qHTS assay to test for compound auto fluorescence at 590 nm (red) in HEK293 cell free culture (AID 720683)
# Outline: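 Tox21 10K library compounds were pinned into cell-free DMEM with 10% FBS and fluorescence was read at excitation 540 nm. Activity is expressed as Rose Bengal sodium equivalency.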
# [5] = qHTS assay to test for compound auto fluorescence at 460 nm (blue) in HepG2 cell free culture (AID 720685)
# Outline: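 Cell-free plates of MEM plus 10% FBS received 23 nL compound or DMSO vehicle; blue-channel (405/460 nm) intensity scored against triamterene as reference fluorophore.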
# [6] = qHTS assay to test for compound auto fluorescence at 535 nm (green) in HepG2 cell free culture (AID 720686)
# [7] = qHTS assay to test for compound auto fluorescence at 460 nm (blue) in HepG2 cells (AID 720687)
# Outline: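 Cells (2,000/well in MEM with 10% FBS) attached overnight at 37 C, then were exposed to compound or DMSO for 1 hr at 37 C, 5% CO2. Fluorescence read at Ex/Em 405/460 nm, expressed as triamterene-equivalent signal.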
# [8] = target: Glucocorticoid receptor (Homo sapiens) (UniProt P04150); assay: qHTS assay to identify small molecule agonists of the glucocorticoid receptor (GR) signaling pathway (AID 720691; active means well fitted activation curve with a large enough effect in the signal ratio in the repeat runs, not every such curve was filed as active; the % refers to the signal ratio)
# Outline: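 Measures GR pathway activation through a GRE-beta-lactamase reporter stably integrated in HeLa cells, with 18 h compound treatment at 37 C and fluorescence detection using a FRET substrate.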
# [9] = qHTS assay to test for compound auto fluorescence at 590 nm (red) in HepG2 cell free culture (AID 720684)
# Outline: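 Readout: intrinsic compound fluorescence at 590 nm emission after 540 nm excitation, scaled to Rose Bengal sodium. Matrix was cell-free MEM with 10% FBS; DMSO vehicle wells served as control.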
# [10] = target: Glucocorticoid receptor (Homo sapiens) (UniProt P04150); assay: qHTS assay to identify small molecule antagonists of the glucocorticoid receptor (GR) signaling pathway (AID 720692; active means well fitted inhibition curve with a large enough effect in the signal ratio in the repeat runs, not every such curve was filed as active; the % refers to the signal ratio; further: potency means the concentration at half of the fitted maximal effect)
# Outline: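 Tox21 10K library screened in concentration-response for blockade of dexamethasone (5 nM final)-induced GRE-bla reporter activity in HeLa cells; 18 h treatment, fluorescence read.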
# Sequence of Glucocorticoid receptor (Homo sapiens) (P04150 whole entry, looked up): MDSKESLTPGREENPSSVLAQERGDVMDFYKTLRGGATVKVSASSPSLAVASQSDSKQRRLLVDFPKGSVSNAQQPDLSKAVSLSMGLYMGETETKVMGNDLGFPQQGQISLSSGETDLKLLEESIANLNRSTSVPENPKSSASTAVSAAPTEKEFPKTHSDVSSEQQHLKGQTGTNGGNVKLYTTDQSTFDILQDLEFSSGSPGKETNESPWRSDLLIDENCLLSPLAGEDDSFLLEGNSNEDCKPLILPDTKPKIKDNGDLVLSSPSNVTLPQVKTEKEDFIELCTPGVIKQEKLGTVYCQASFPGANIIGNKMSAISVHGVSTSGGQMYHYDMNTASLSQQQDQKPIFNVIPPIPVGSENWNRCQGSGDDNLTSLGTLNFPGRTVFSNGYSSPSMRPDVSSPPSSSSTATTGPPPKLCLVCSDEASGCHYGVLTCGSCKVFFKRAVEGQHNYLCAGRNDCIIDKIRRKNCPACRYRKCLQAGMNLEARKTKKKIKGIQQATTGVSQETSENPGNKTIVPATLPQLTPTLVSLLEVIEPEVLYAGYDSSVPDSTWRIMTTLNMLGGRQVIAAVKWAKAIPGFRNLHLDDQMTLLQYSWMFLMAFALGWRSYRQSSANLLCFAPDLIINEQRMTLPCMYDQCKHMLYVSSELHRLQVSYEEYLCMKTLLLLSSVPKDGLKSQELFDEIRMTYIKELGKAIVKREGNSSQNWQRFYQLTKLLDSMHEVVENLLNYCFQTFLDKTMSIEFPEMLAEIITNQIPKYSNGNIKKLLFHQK
SMILES,outcome [1],outcome [2],outcome [3],outcome [4],outcome [5],outcome [6],outcome [7],outcome [8],outcome [9],Potency [10]
CCCCCCC#N,inactive,inactive,inactive,inactive,inactive,inactive,inactive,–,–,–
CCOc1nc(F)cc2nc(S(=O)(=O)Nc3c(Cl)cccc3Cl)nn12,inactive,inactive,inactive,inactive,inactive,inactive,inactive,inactive,–,–
O=C(CCl)c1ccc(Cl)cc1Cl,inactive,inactive,inactive,inactive,inactive,inactive,–,inactive,–,–
Cc1ccc2ccccc2c1,–,inactive,inactive,inactive,inactive,inactive,inactive,–,inactive,–
[CH3][Sn]([CH3])([Cl])[Cl],–,inactive,inactive,inactive,inactive,inactive,inactive,–,inactive,–
N#C/C(N)=C(/N)C#N,inactive,inactive,inactive,inactive,inactive,inactive,inactive,inactive,–,–
CNC(C)Cc1ccccc1OC (stereo unspecified),inactive,inactive,inactive,inactive,inactive,inactive,inactive,–,–,inactive
COc1cc(Cl)c(OC)cc1Cl,inactive,inactive,inactive,inactive,inactive,inactive,–,inactive,–,–
CC1C(=O)C[C@]2(C(C)C)C[C@H]12 (stereo partly specified),–,inactive,inactive,inactive,inactive,inactive,–,–,inactive,–
CCCCc1c(C)nc(NCC)nc1OS(=O)(=O)N(C)C,inactive,inactive,inactive,inactive,inactive,inactive,inactive,inactive,–,–
CC(=O)NC1CCSC1=O (stereo unspecified),–,inactive,inactive,inactive,inactive,inactive,inactive,inactive,inactive,inactive
COC(=O)c1cncn1C(C)c1ccccc1 (stereo unspecified),–,inactive,inactive,inactive,inactive,inactive,inactive,–,inactive,–
CC(O)(CS(=O)(=O)c1ccc(F)cc1)C(=O)Nc1ccc(C#N)c(C(F)(F)F)c1 (stereo unspecified),–,inactive,inactive,inactive,inactive,inactive,–,inactive,inactive,inactive
COc1ccc(-c2ccccc2)cc1NNC(=O)OC(C)C,–,inactive,inactive,inactive,inactive,inactive,inactive,inactive,inactive,–
CCOC(=O)CBr,–,inactive,inactive,inactive,inactive,inactive,–,inactive,inactive,–
O=C1C(Cl)C(CCl)CN1c1cccc(C(F)(F)F)c1 (stereo unspecified),–,inactive,inactive,inactive,inactive,inactive,inactive,inactive,inactive,–
C=CC(=O)OCC(C)O (stereo unspecified),–,inactive,inactive,inactive,inactive,inactive,inactive,–,inactive,–
O=C(Nc1ccccc1)Nc1cnns1,–,inactive,inactive,inactive,inactive,inactive,inactive,–,inactive,inactive
NCC(CC(=O)O)c1ccc(Cl)cc1 (stereo unspecified),–,inactive,inactive,inactive,inactive,inactive,inactive,inactive,–,–
O=C1NCN(c2ccccc2)C12CCN(CCCOc1ccc(F)cc1)CC2,–,inactive,inactive,inactive,inactive,inactive,inactive,inactive,inactive,–
ClC=C(Cl)Cl,–,inactive,inactive,inactive,inactive,inactive,–,–,–,–
Nc1ccc(N=Nc2ccc(-c3ccc(N=Nc4c(S(=O)(=O)O)cc5cc(S(=O)(=O)O)c(N=Nc6ccccc6)c(O)c5c4N)cc3)cc2)c(N)c1,–,inactive,inactive,inactive,inactive,inactive,inactive,inactive,inactive,–
CCC(COC(=O)c1cc(OC)c(OC)c(OC)c1)(c1ccccc1)N(C)C (stereo unspecified),–,inactive,inactive,inactive,inactive,inactive,inactive,inactive,–,inactive

SMILES,outcome [1],outcome [2],outcome [3],outcome [4],outcome [5],outcome [6],outcome [7],outcome [8],outcome [9],Potency [10]
C=CCN1CC[C@]23c4c5ccc(O)c4O[C@H]2C(=O)CC[C@@]3(O)[C@H]1C5,–,inactive,inactive,inactive,inactive,inactive,inactive,–,inactive,–
CCCN(CCC)c1c([N+](=O)[O-])cc(S(C)(=O)=O)cc1[N+](=O)[O-],–,inactive,inactive,inactive,inactive,inactive,–,inactive,inactive,–
O=Cc1ccc2c(c1)OCO2,–,inactive,inactive,inactive,inactive,inactive,inactive,inactive,inactive,–
O=[N+]([O-])c1ccc(F)c([N+](=O)[O-])c1,–,inactive,inactive,inactive,inactive,inactive,inactive,–,inactive,–
c1ccc(CN2CCNCC2)cc1,–,inactive,inactive,inactive,inactive,inactive,inactive,inactive,–,–
CN1C[C@H](CNC(=O)OCc2ccccc2)C[C@@H]2c3cccc4c3c(cn4C)C[C@H]21,–,inactive,inactive,inactive,inactive,inactive,inactive,inactive,–,–
CCOP(=S)(OCC)SCn1nnc2ccccc2c1=O,–,inactive,inactive,inactive,inactive,inactive,inactive,inactive,inactive,–
CCc1ccc(C(=O)NN(C(=O)c2cc(C)cc(C)c2)C(C)(C)C)cc1,–,inactive,inactive,inactive,inactive,inactive,inactive,inactive,inactive,–
CCOP(=O)(OCC)SCCSCC,–,inactive,inactive,inactive,inactive,inactive,inactive,–,–,–
CC(Cl)C(C)Cl (stereo unspecified),–,inactive,inactive,inactive,inactive,inactive,inactive,inactive,–,–
c1ccoc1,–,inactive,inactive,inactive,inactive,inactive,inactive,inactive,–,–
O=C(O)C(F)(F)C(F)(F)C(F)(F)C(F)(F)C(F)(F)C(F)(F)C(F)(F)C(F)(F)C(F)(F)F,–,inactive,inactive,inactive,inactive,inactive,–,inactive,inactive,–
O=C(C(Cl)(Cl)Cl)C(Cl)(Cl)Cl,–,inactive,inactive,inactive,inactive,inactive,inactive,inactive,–,–
Cc1c(F)c(F)c(COC(=O)C2C(/C=C(\Cl)C(F)(F)F)C2(C)C)c(F)c1F (stereo unspecified),–,inactive,inactive,inactive,inactive,inactive,inactive,inactive,inactive,–
N#CCC#N,–,inactive,inactive,inactive,inactive,inactive,inactive,–,inactive,inactive
C/C=C/C=O,–,inactive,inactive,inactive,inactive,inactive,inactive,inactive,inactive,–
O=C=Nc1ccc(Cl)cc1,–,inactive,inactive,inactive,inactive,inactive,inactive,–,–,–
CC(C)N(CCC(C(N)=O)(c1ccccc1)c1ccccn1)C(C)C (stereo unspecified),–,inactive,inactive,inactive,inactive,inactive,inactive,–,inactive,–
Nc1ccc([N+](=O)[O-])cc1[N+](=O)[O-],–,inactive,inactive,inactive,inactive,inactive,inactive,–,inactive,–
CC1CC(CC2CCC(N)C(C)C2)CCC1N (stereo unspecified),–,inactive,inactive,inactive,inactive,inactive,inactive,inactive,inactive,inactive
CC(C)(Cl)[N+](=O)[O-],–,inactive,inactive,inactive,inactive,inactive,–,inactive,inactive,–
CC(c1ccc(O)cc1)(c1ccc(O)cc1)c1ccc(O)cc1,–,inactive,inactive,inactive,inactive,inactive,–,–,inactive,19.5 µM (active)
